# This is a sample that favours compounds with a hit; in the whole collection about 3.3% have one here.
# LmPK inhibitor – blocks Leishmania mexicana pyruvate kinase activity | Q27686 | purified LmPK, Kinase-Glo ATP luminescence, 1 h | Potency, µM (top dose mostly 57.5 µM), without a hit: top-dose activity change, negative = inhibition, hits mostly inhibitors | 290,000 tested, 0.37% active
#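 Kinase-Glo luminescence read after 1 h RT reaction of 0.1 nM LmPK with 0.5 mM PEP and 0.1 mM ADP. Activity scaled between uninhibited and enzyme-free controls.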
# TbPYK inhibitor – inhibitors of Trypanosoma brucei pyruvate kinase; Q57TT1; TbPYK enzyme, Kinase-Glo Plus ATP luminescence, 45 min; Potency, µM (doses to about 76.8 µM), for inactives: at the top dose activity, negative = inhibition, hits mostly inhibitors; 410,000 tested, 0.12% active; AID 624173; also: nearly all actives have a fitted effect of over 50% in size
#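 Quantitative HTS: titrated library compounds versus trypanosomal pyruvate kinase in TEA buffer (pH 7.2) containing KCl, MgCl2, BSA and Tween-20. Reactions were initiated with ADP, 130 uM final. Kinase-Glo Plus luminescence was read after 45 min at RT.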
# RE007 growth inh – less growth of the S. pombe RE007 Vpr strain. S. pombe RE007 Vpr strain, BacTiter-Glo ATP luminescence, 24 h. Potency, µM (titrated, usually from 92.2 µM), for the others: at the highest dose activity change, negative = less growth, usual class: inhibitors. 360,000 tested, 0.21% active; active = well fitted falling curve with a large enough effect; inconclusive = small, poorly fitted or top-dose-only effect; inactive = no such curve, though single readings can be large or run the other way; also: nearly all actives have a fitted effect of over 50% in size
#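 Fission yeast strain RE007, carrying one chromosomally integrated HIV-1 vpr copy, was seeded at OD 0.01 in PMG+AL medium with 23 nL pinned compound. After 24 h at 30 °C and 99% humidity, viability was read by BacTiter-Glo luminescence.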
# Sm TGR inh – S. mansoni TGR enzyme inhibition; purified TGR, DTNB reduction, TNB absorbance 405 nm; Potency, µM (series often up to 114 µM), inactives show at the top dose activity change, negative = inhibition, most hits filed as inhibitors; 360,000 tested, 3% active; AID 485364; also: nearly all actives have a fitted effect of over 60% in size
#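 Kinetic colorimetric format: TGR-catalysed, NADPH-driven DTNB reduction monitored via TNB absorbance. Enzyme dispensed at 20 nM; compound exposure 15 min at room temperature before reaction start.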
# Giardia FBPA inh – blocks Giardia fructose-bisphosphate aldolase activity; A8B2U2; purified Giardia FBPA; Potency, µM (titrated, usually from 59.6 µM), without a hit: top-dose activity, negative = inhibition, usual class: inhibitors; 290,000 tested, 0.71% active; AID 2451; also: nearly all actives have a fitted effect of over 55% in size
# Target sequence (A8B2U2 whole entry, looked up): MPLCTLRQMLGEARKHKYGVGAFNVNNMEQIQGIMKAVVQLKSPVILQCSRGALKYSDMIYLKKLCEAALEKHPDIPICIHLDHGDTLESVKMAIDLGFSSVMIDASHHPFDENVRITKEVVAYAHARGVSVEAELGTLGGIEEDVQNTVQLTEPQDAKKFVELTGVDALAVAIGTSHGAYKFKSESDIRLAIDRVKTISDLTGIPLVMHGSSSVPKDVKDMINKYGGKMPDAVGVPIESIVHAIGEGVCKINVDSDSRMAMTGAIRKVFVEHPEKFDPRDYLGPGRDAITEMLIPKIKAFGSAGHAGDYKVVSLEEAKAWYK
#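 40 nM FBPA preincubated 10 min at RT with compound (up to 57.5 uM final), then substrate plus GAPDH/TPI/NAD/arsenate coupling and diaphorase/resazurin added. Fluorescence read after 20 min at RT, 525/598 nm.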
# Numbers without * were called inactive; ? = inconclusive; / = not tested or not shown; [ ] = another dose, or the depositor's remark. Unless noted, calls follow the shape of the dose curve; as a rule, active = well fitted curve in the direction sought with a large enough effect; inconclusive = small, poorly fitted or top-dose-only effect, or another doubt; inactive = no such curve, though single readings can be large; an effect the other way counts as inactive or inconclusive. % is scaled to controls: 0 for no effect and ±100 for the full control effect; potency is read from the fitted curve at half-maximal effect.
SMILES,LmPK inhibitor,TbPYK inhibitor,RE007 growth inh,Sm TGR inh,Giardia FBPA inh
CN(C)Cc1c(C(=O)N/N=C/c2cccc(OCc3c(F)cccc3Cl)c2)nnn1-c1nonc1N,4%,2%,-5%,15%,/
O=C1NC(=O)/C(=C\c2ccc(N3CCOCC3)o2)N1,-4%,-28%,1%,8.9µM*,?
COc1ccccc1CCNC(=O)C(=O)NCC(c1cccs1)S(=O)(=O)c1ccc(C)cc1 (stereo unspecified),/,0%,/,?,/
Cc1ccc(-c2ccc(CCC(=O)O)n2-c2ccc(C)c(Cl)c2)cc1,/,-11%,/,18µM*,/
CSc1cccc(NC(=S)N(CCCN2CCCC(C)C2)Cc2cccs2)c1 (stereo unspecified),-2%,-3%,-5%,3%,-5%
COc1ccc(S(=O)(=O)Cc2ccc(C(=O)N3CCc4ccccc4C3)o2)cc1,9%,-14%,-2%,20µM*,1%
Fc1ccccc1CNc1nc(NCC2CC2)nc2ccsc12,/,-2%,-23%[18.4 µM],/,/
C=CCn1c2ccccc2c(=O)c2cc(C#CC[C@@H](C)O)ccc21,/,-1%,-23%,50µM*,/
O=C1/C(=C\c2cccnc2)CCc2ccccc21,16µM*,5%,?,-8%,0%
N#CC(C#N)=C1c2cc(S(=O)(=O)NCCO)ccc2-c2ccc(S(=O)(=O)NCCO)cc21,4%,5%,1%,4.5µM*,?
O=C(N/N=C/c1c[nH]c2ccccc12)c1sc2ccccc2c1Cl,-2%,1%,-10%,-9%,-6%
Cc1ccc(S(=O)(=O)Cc2ccc(C(=O)N3CCc4ccccc4C3)o2)cc1,1%,-4%,14%,40µM*,-3%
COc1ccc(C2=NN(c3nc(-c4ccccc4)c(CC(=O)O)s3)C(c3ccco3)C2)cc1 (stereo unspecified),-3%,-17%,-5%,20µM*,-19%
COC(=O)c1[nH]c2cc(OC)ccc2c1NC(=O)c1c(F)cccc1F,3%,-4%,6%,0%,-1%
O=C1c2ccccc2CSc2c(O)cccc21,/,-12%,1%,/,/
CN1CC(=O)N/C1=N/C(=O)Nc1cccc(Cl)c1,/,-7%,/,/,-12%
O=C(NCc1ccco1)c1ccc(S(=O)(=O)c2cccc(S(=O)(=O)N3CCOCC3)c2)cc1,5%,-8%,13%,50µM*,1%
Cn1c(N)c(C(=O)COC(=O)c2cc(-c3ccco3)nc3ccccc23)c(=O)n(C)c1=O,0%,0%,-16%,8.9µM*,-12%
O=c1cc(CO)oc(C(Nc2ccccn2)c2ccc(F)cc2)c1O (stereo unspecified),6%,-5%,-12%,2.5µM*,?
O=C(CCc1ccccc1)NC(=S)Nc1ccccc1Br,3%,-2%,?,?,-11%
Cc1ccc(OCCCNCCO)c(Br)c1,2%,-4%,-16%,?,0%
Cc1ccc(C)c(/C=C/C(=O)c2ccccc(=O)c2O)c1,-2%,0%,?,13µM*,?
CCCC(=O)Nc1ccc(-c2csc(NNC(C)=O)n2)cc1,1%,-7%,18%,25µM*,-25%
Cc1csc(=O)n1CCC(=O)OCC(=O)NNC(=O)c1ccc(Cl)cc1,/,-13%,0%,35µM*,/
Cc1ccccc1CSc1nnc(C)n1N,-10%,7%,-6%,9%,-3%
SMILES,LmPK inhibitor,TbPYK inhibitor,RE007 growth inh,Sm TGR inh,Giardia FBPA inh
O=C(COc1ccc2c3c(c(=O)oc2c1)CCCC3)NCCCN1CCCC1=O,-9%,1%,2%,5%,/
C=C(C)C(=O)Nc1cccc(C2=NOC3(C2)C[C@H](C(N)=O)N(C(=O)CC)C3)c1 (stereo partly specified),0%,-4%,0%,20%,0%
CC(=O)c1cccc(-n2c(CCC(=O)O)ccc2-c2ccc(C)cc2)c1,0%,-12%,-9%,32µM*,9%
CC(=O)Nc1ccc(SC[C@H](c2ccccc2)N2CCN(CCc3ccccc3)CCC2=O)cc1,5%,/,/,14µM*,1%
C=CCc1cc(/C=C/c2nc(O)c([N+](=O)[O-])c(=O)[nH]2)cc(OC)c1O,-1%,0%,-7%,45µM*,?
CN(CCOCCOc1ccc2ccccc2c1)Cc1ccccc1,-10%,-4%,-23%,-30%,2%
COc1ccc(C2NN=C(c3c[nH]c4ccccc34)C2O)cc1 (stereo unspecified),-7%,-20%,/,?,2%
COCCNC(=O)c1c(NC(=O)c2ccco2)n(Cc2ccccc2)c2nc3ccccc3nc12,12%,-11%,-3%,25µM*,?
CCN(CC)S(=O)(=O)c1ccc(OC)c(NC(=O)/C=C/c2ccco2)c1,3%,?,-9%,3.2µM*,-12%
COC(=O)c1cc(O)cc(OC)c1Oc1cc(C)cc(O)c1C(=O)O,11%,0%,1%,7.1µM*,?
O=S(=O)(c1ccc(Br)cc1)c1cnc2ccccc2n1,-10%,1%,-4%,14µM*,1%
O=C(NCc1ccc(F)cc1)C1CCCCN1S(=O)(=O)c1ccc(F)cc1 (stereo unspecified),/,3%,/,13%,/
CCCCN1CCC(CN2C(=S)NC[C@@H]2CC(C)C)CC1,/,7%,-19%,/,/
Oc1c(C(c2ccccc2Cl)N2CCCC2)ccc2cccnc12 (stereo unspecified),0%,42%,?,?,-8%
COc1ccc(NC(=O)C2=C(C)Nc3ncnn3C2c2ccc(C)o2)cc1 (stereo unspecified),/,-4%,/,2%,/
CCCCc1ccc(NC(=O)CSc2nc3ccccc3nc2N2CCCCC2)cc1,/,-3%,/,1%,/
Cc1cccc(NC(=O)C2C3C=CC(O3)C2C(=O)O)c1C (stereo unspecified),0%,6%,-21%,45µM*,4%
O=Cc1ccc(Sc2nnc(-c3ccccc3)o2)c([N+](=O)[O-])c1,6%,0%,?,11µM*,-29%
CCc1ccc(-n2c(CCC(=O)O)ccc2-c2ccc(F)cc2)cc1,/,-4%,/,?,/
C=C1C2C[C@H](O)C(C)(C)[C@@]2(O)[C@H](O)C[C@]23C[C@@](C)(O)[C@H](CC[C@H]12)[C@H]3OC(C)=O (stereo partly specified),-2%,3%,-5%,-7%,-9%
CSc1nc(N)c(N=Nc2ccc([As](=O)(O)O)cc2)c(=O)[nH]1,0%,-29%,11%,0.32µM*,-22%
Cc1ccc(-c2ccc(CCC(=O)O)n2NC(N)=S)cc1,1%,?,1%,-21%,-12%
COc1ccc(C(c2oc(CO)cc(=O)c2O)c2oc(CO)cc(=O)c2O)cc1OC,0%,4%,-5%,?,?
CCc1ccc(CN(C)C(=O)C2CCC(=O)N(CCc3ccc(OC)cc3)C2)nc1 (stereo unspecified),3%,0%,-9%,20%,11%
COc1ccc(Cl)cc1NC(=S)NCCN1CCOCC1,0%,-4%,-7%,/,0%
